In PubChem BioAssay (NCI):
About 83,000 compounds went through this panel and 20% of them were active in at least one assay; those are over-represented in the sample as a whole.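 For each line, cells grew in 96-well plates with the test compound present at a single concentration for 48 hours.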 Unmarked numbers belong to inactive results. The source made the active and inactive calls. How the source made its calls: active means growth percent below 10; inactive means the rest.

These compounds were tested on NCI-H23 lung (assay: NCI-60 one-dose screen, 48 h (100 = growth as untreated, 0 = no growth, -100 = all killed)). Details: 10 µM unless noted.

Compound	growth
c1ccc(-c2nc3ccccc3[nH]2)c(OCCCCCOc2ccccc2-c2nc3ccccc3[nH]2)c1	80.1%
COc1ccc(NC(=O)c2ccc(Nc3ncnc4c3cnn4-c3cccc(F)c3)cc2)cc1	103%
Cc1c2ncccc2nc2[nH]c3ccc(OCCN(C)C)cc3c12	28.1%
Cc1ccc2cnc(N)c(C#Cc3cc(C(=O)Nc4ccc(CN5CCN(C)CC5)c(C(F)(F)F)c4)cnc3C)c2c1	-29.6% (active)
Cc1ccc2c(c1)sc1nc(-c3c[nH]c4ccccc34)c(Nc3ccccc3)n12	98.4%
C(=C(\C1=NCCN1)n1ccc2ccccc21)/c1ccccc1	97%
Cc1ccc2c(c1)=C/C(=C\c1cc(-c3ccccc3)[nH]c1O)C(=O)N=2	56.7%
Cc1cc(Cl)nc(N2CCN(CCNc3ccnc4cc(Cl)ccc34)CC2)n1	27.2%
O=C(NNc1nc2cc(F)ccc2n2c(CN3CCOCC3)ccc12)c1ccccc1	19.7%
CCN(CC)CCOc1ccc(/C(=C(\C)Cc2ccc(OC)cc2)c2ccc(OC(=O)NCc3ccccc3)cc2)cc1	88.4%
COC(=O)c1c2c(c[n+]([O-])c1C)C(=O)C=C(NCc1ccccc1)C2=O	-39.1% (active)
O=S(=O)(Nc1cc(F)cc(F)c1)c1ccc(-c2cnc(C3CC3)o2)cc1	63.7%
COc1ccc2c(c1)CC[C@@H]1[C@@H]2CC[C@]2(C)c3c(cc(C#N)c4c3sc3ccccc34)C[C@@H]12	99.4%
